MPTP inh: blocks calcium-induced mitochondrial swelling | isolated mouse mitochondria, Ca2+ swelling absorbance, 30 min | inhibition, % at 10 µM | 360,000 tested, 1.4% active | AID 602449;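 active = inhibition of 50% or more, scaled per plate between neutral and stimulator controls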;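 note: 0% = DMSO wells given calcium and 100% = 1 mM EGTA wells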
rCAG RNA binder: binds r(CAG) RNA repeats; r(CAG) RNA repeat, TO-PRO-1 dye displacement fluorescence; inhibition, % at 3 µM; 370,000 tested, 1.3% active; AID 651821;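 active = inhibition above the plate cutoff, the mean of all test compounds on that plate plus 3 SD, cut at about 35% in these data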;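 note: 0% = DMSO alone and 100% = 100 µM mitoxantrone as full dye displacement; higher means more dye released from RNA so lower well fluorescence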
Pemphigus Ab inh: blocks pemphigus antibody binding to human desmoglein-3; DSG3-coupled beads, scFv-anti-DSG3-GFP binding, flow cytometry; active compounds read low; P32926; binding (percent of control), % at 10 µM; 310,000 tested, 0.48% active;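 active = binding more than 3 SD below its plate's average and above zero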;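 note: hits lower antibody fragment binding to DSG3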
ADAM10 inh: ADAM10 inhibition, QFRET primary screen. O14672. recombinant ADAM10, EDANS/DABCYL FRET peptide cleavage, 3 h. inhibition, % at 7 µM. 370,000 tested, 0.62% active. AID 720582;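 active = inhibition above a per-campaign cutoff equal to the mean of compounds falling between control-based bounds plus 3 SD, cut at about 20% in these data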;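 note: 0% = DMSO wells while the 100% control is not disclosed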
ADAM17 inh: ADAM17 inhibition, QFRET primary screen; P78536; AID 720648; recombinant ADAM17, EDANS/DABCYL FRET peptide cleavage; 370,000 tested, 0.83% active; inhibition, % at 6.95 µM;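 active = inhibition above the mean of compounds lying between control limits plus 3 SD, set per campaign, cut at about 8.5% in these data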;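 note: 0% = DMSO-only wells as the low control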
Target sequence (P78536 215-824 limits assumed): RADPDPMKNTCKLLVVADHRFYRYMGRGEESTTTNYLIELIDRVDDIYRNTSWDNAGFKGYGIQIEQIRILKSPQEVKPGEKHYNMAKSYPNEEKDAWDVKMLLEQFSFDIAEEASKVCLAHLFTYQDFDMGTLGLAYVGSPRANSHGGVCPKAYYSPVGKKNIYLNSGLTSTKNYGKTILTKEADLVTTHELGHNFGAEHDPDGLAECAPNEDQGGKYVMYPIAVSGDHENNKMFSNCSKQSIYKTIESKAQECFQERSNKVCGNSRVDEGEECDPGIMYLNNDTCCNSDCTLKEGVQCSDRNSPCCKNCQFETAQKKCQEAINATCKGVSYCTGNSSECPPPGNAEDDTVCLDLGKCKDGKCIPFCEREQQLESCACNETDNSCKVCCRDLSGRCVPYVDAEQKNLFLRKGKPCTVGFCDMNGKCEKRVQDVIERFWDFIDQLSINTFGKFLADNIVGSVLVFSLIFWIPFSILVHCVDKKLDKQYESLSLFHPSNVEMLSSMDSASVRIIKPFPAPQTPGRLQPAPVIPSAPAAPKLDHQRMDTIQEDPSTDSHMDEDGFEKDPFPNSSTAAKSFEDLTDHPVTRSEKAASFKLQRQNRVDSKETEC
proKLK7 act: proKLK7 (human) activation, primary screen. activation, % at 7 µM. purified proKLK7, EDANS-DABCYL substrate fluorescence; 100% is mature enzyme control, 0% vehicle. 370,000 tested, 0.9% active;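 active = activation above the mean of all tested compounds plus 3 SD, computed per campaign excluding outliers beyond control limits, cut at about 13% in these data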
MPTP counter: mitochondrial membrane potential, counter-screen | isolated mitochondria, Rhodamine 123 fluorescence | inhibition, % at 10 µM | shares compounds with MPTP inh | 5,000 tested, 78% active; in the data active = inhibition above about 22%;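 note: 0% = DMSO vehicle and 100% = positive control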
MPTP swell DR: MPTP inhibition, dose response swelling confirmation. shares compounds with MPTP inh. isolated mitochondria swelling, absorbance. IC50, µM. 780 tested, 58% active. AID 651561; in the data active = IC50 below about 20 µM
MPTP cs DR: MPTP inhibitor counter-screen activity, dose response | IC50, µM | shares compounds with MPTP inh | AID 651564 | 780 tested, 49% active | isolated mitochondria counterscreen, fluorescence read-out; in the data active = IC50 below about 80 µM
* marks the source's active call; other numbers are inactive results; i = inactive; / = not tested or not shown. An excerpt weighted towards active compounds, which were near 4.7% of everything screened.

SMILES | MPTP inh | rCAG RNA binder | Pemphigus Ab inh | ADAM10 inh | ADAM17 inh | proKLK7 act | MPTP counter | others
CCN(c1ccccc1)S(=O)(=O)c1cc(C(=O)Nc2cccc(Cl)c2)ccc1F | 94.8* | 12.6 | 83.8 | 13.4 | 7.0 | -0.5 | 69.0*
O=C1/C(=C\c2ccc(O)cc2)SC(=S)N1/N=C/c1ccc(O)cc1 | 95.6* | -14.3 | 82.8 | -5.1 | -4.6 | -0.3 | 78.2*
N=c1c(-c2nc3ccccc3[nH]2)cc(C(=O)c2cccs2)nn1-c1ccccc1 | 90.8* | / | / | / | / | / | 38.5*
O=C1c2ccccc2NC(c2ccco2)N1O (centres undefined) | 0.9 | 1.6 | 104.3 | -37.0 | -14.8 | 0.3 | /
CN1CCCCC(NC(=O)c2ccc(C#N)cc2)C1=O (centres undefined) | / | 1.1 | / | -3.2 | -1.6 | 0.2 | /
CCc1ccc(OCC(=O)NC(NC(=S)Nc2ccccc2)C(Cl)(Cl)Cl)cc1 (centres undefined) | 80.2* | 4.0 | 88.4 | 5.0 | -2.4 | -0.4 | 87.8*
COC(=O)C1=C(C)N(Cc2ccccc2)C(=NCc2cccc(Cl)c2)N[C@H]1c1cccc(F)c1 | 85.7* | / | 115.2 | / | / | / | -9.5
CCCCCC1C(C(=O)OCC)C(=O)NC1(C(=O)OCC)C(=O)OCC (centres undefined) | -1.4 | -2.2 | 95.7 | 0.9 | -1.3 | -0.6 | /
O=[N+]([O-])c1cc(C(F)(F)F)ccc1SCC(O)CO (centres undefined) | -3.8 | -2.8 | 106.2 | 3.3 | -4.9 | -0.3 | /
CCOC(=O)[C@@H]1[C@H]2COc3cc(OC)ccc3[C@H]2N2C(=O)N(c3ccc(C(F)(F)F)cc3)C(=O)[C@]12C | 83.7* | 2.7 | 98.5 | 19.5 | 4.5 | -0.2 | 89.7*
COc1ccc(-c2cccc(NS(=O)(=O)c3ccccc3[N+](=O)[O-])c2)nn1 | -1.2 | 18.2 | 94.4 | 4.3 | 0.8 | -0.2 | /
Cc1nn(CCCC(=O)NC(C)c2ccccc2)c(=O)c2nn(-c3ccccc3)c(C)c12 (centres undefined) | -0.7 | -7.9 | 95.5 | -1.8 | -15.1 | -0.1 | /
Fc1ccccc1CNCCC(Cc1ccccc1)c1ccc2c(c1)OCO2 (centres undefined) | 85.2* | 1.2 | 107.2 | 6.7 | -0.1 | 0.1 | -1.2 | MPTP swell DR=5.4*;MPTP cs DR=16.1*
Cc1cc(C)n(-c2nc(-c3ccc(Cl)c(Cl)c3)cs2)n1 | 59.9* | 0.3 | 103.0 | -6.2 | -4.8 | 0.1 | 1.0 | MPTP swell DR=>100;MPTP cs DR=>80
O=C(Nc1ccc(Cl)c(Cl)c1)Nc1ccccc1O | 97.8* | 13.3 | 129.6 | 17.9 | 8.4 | 0.3 | 64.2*
Cc1ccccc1NC(=O)Nc1nc(C2CCC(=O)N2)cs1 (centres undefined) | -0.2 | 2.6 | / | -10.5 | -3.0 | 0.2 | /
C[C@@H]1CCN(C2CC2)S(=O)(=O)c2c(cccc2N2CCC[C@@H]2CO)O1 | / | 2.8 | / | -5.3 | -1.4 | 0.1 | /
CC[C@]12c3[nH]c4cc(-c5ccco5)ccc4c3CCN1C(=O)[C@@H](CC(=O)NCC13CC4CC(CC(C4)C1)C3)C[C@@H]2C(=O)N1CCN(C(=O)C2CC2)CC1 | -0.9 | 10.3 | 100.2 | -315.1 | -85.2 | -13.4 | /
CCCCNC(=O)O[C@H]1CC[C@@]23CCCN2C(=O)CCC[C@H]3[C@H]1C | / | / | / | -1.6 | -4.1 | / | /
CCOC(=O)c1sc(Nc2nc3ccc(OC)cc3s2)cc1C | 15.4 | 29.7 | 106.0 | -399.9 | -189.1 | -13.9 | /
N#C/C(=N/Nc1ccc(S(=O)(=O)N2CCOCC2)cc1)C(N)=O | -0.8 | 0.7 | 96.3 | -1.9 | -1.9 | 0.2 | /
CC(C)CN(C(=O)CN(C)CC(=O)Nc1ccccc1C#N)c1c(N)n(CC(C)C)c(=O)[nH]c1=O | -1.3 | 3.9 | 87.7 | -11.6 | 1.0 | -0.6 | /
Clc1ccc(Br)c(-c2nc3ccccc3[nH]2)c1 | 1.0 | 2.9 | 102.2 | -46.3 | -6.4 | -0.5 | /
CCCCOCC1CN(CCCC)S(=O)(=O)c2c(Oc3ccc(C)cc3)cccc2O1 (centres undefined) | / | 2.1 | / | 5.0 | 2.8 | 0.9 | /
N#Cc1ccc(NC(=O)NN2CCCCCC2)cc1 | 101.5* | 0.1 | 93.1 | -1.4 | -2.8 | 0.6 | 86.6*
Cc1cc(C)cc(Oc2nc(C(F)(F)F)nc3ccccc23)c1 | 80.3* | -4.5 | 96.9 | 4.7 | 0.3 | 0.1 | -4.2 | MPTP swell DR=>100;MPTP cs DR=77.6*
COc1cc2c(cc1NC(=S)Nc1cccc(C(F)(F)F)c1)oc1ccccc12 | 94.1* | 13.9 | 100.9 | -281.1 | -79.7 | -1.8 | 79.5*
Cc1noc(-c2ccc(C(F)(F)F)cc2)c1NC(=O)Nc1ccc(Cl)cc1 | 75.3* | 2.1 | 116.3 | 1.9 | 0.5 | 0.2 | 71.6*
OC1(c2ccc3ccccc3c2)CCN(Cc2ccccc2)C1 (centres undefined) | 55.0* | / | 105.2 | / | / | / | -3.3 | MPTP swell DR=i;MPTP cs DR=>80

From PubChem BioAssay
